# Compound activity: PubChem, National Center for Advancing Translational Sciences (NCATS)
# Only some compounds are listed: those with a hit (about 18% of all), similar ones and a draw of the others.
# TDP1 cell noCPT = qHTS for Inhibitors of human tyrosyl-DNA phosphodiesterase 1 (TDP1): qHTS in cells in absence of CPT; Potency, µM (titrated, usually from 46.2 µM), without a hit: at the top dose activity change, negative = growth inhibition, actives largely listed as inhibitors; actives 15% (n = 420,000); DT40 Tdp1-/- hTDP1 cells, no CPT, ATP luminescence, 48 h; AID 686978, 2013; further: potency means the concentration at half of the fitted maximal effect; nearly all actives have a fitted effect of over 55% in size
#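 Compound effects on proliferation are scored in DT40 Tdp1-/-;hTDP1 cells in the absence of CPT. ATP levels (CellTiter-Glo luminescence) are recorded after a ≥48 hr, 37 °C incubation.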
# VP16 counter = Gal4-VP16 reporter inhibition counter-screen. actives 3.5% (n = 310,000). Potency, µM (top dose mostly 53.6 µM), inactives show at the top dose activity, negative = inhibition, actives largely listed as inhibitors. AID 2546. Drosophila S2 Gal4-VP16 UAS-luciferase, luminescence, 20 h;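 further: Gal4-VP16 expression switched on by copper sulfate through the metallothionein promoter; potency means the concentration at half of the fitted maximal effect; nearly all actives have a fitted effect of over 50% in size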
# LDHA block = blocks human lactate dehydrogenase A; purified LDHA, NADH/diaphorase-resazurin fluorescence; stronger effect = lower value; AID 1347041; actives 0.15% (n = 480,000); activity change, % (values are at about 110 or 230 µM); P00338; in the data active means activity change below about -30%; inconclusive means mostly about -25% to -30%;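 further: plate controls were DMSO wells for no effect and wells without enzyme for full effect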
#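 Remaining NADH was detected by diaphorase (0.133 mg/mL) converting 37 µM resazurin to fluorescent resorufin, read at 0 and 20 minutes. The preceding 5-minute room-temperature reaction used 2 nM LDHA, 0.2 mM sodium pyruvate and 0.06 mM NADH at pH 7.4.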
# RORgamma inh = blocks mouse ROR gamma transcriptional activity. P51450. Drosophila S2 Gal4-RORgamma UAS-luciferase reporter, 20 h. Potency, µM (titrated, usually from 53.6 µM), for the others: at the top dose activity change, negative = inhibition, hits mostly inhibitors. actives 5.4% (n = 310,000); further: potency means the concentration at half of the fitted maximal effect; nearly all actives have a fitted effect of over 60% in size
# Target sequence (P51450 whole entry, looked up, the tested form may be a part): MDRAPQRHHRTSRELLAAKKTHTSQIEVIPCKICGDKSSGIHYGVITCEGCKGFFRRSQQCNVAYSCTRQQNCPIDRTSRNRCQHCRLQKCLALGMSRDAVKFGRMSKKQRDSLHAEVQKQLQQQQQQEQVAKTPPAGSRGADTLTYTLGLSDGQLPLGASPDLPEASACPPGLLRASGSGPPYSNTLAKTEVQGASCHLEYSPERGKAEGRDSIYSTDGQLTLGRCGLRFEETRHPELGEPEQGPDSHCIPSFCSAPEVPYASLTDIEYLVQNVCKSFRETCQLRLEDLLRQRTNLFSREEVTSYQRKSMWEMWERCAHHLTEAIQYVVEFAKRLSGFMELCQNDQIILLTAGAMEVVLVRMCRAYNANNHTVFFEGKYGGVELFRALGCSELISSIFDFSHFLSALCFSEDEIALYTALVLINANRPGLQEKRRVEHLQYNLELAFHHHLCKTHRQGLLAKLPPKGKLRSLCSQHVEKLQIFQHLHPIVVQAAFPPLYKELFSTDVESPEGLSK
#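 Luciferase reporter read in Schneider cells carrying Gal4-RORγ (mouse) and UAS-Photinus luciferase; cells given compound 1 h before 700 uM copper sulfate induction, then incubated 20 h at ambient temperature.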
# IL-1B inflam inh = inflammasome signaling inhibition, IL-1 beta readout; activity change, % at 57.5 µM; AID 743279; actives 4.7% (n = 360,000); THP-1 LPS/ATP IL-1B secretion, AlphaLISA, 16 h; stronger effect = lower value; in the data active means activity change below about -50%; inconclusive means mostly about -30% to -49%
#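 Secreted IL-1B measured by AlphaLISA bead assay after 16 h compound exposure of THP-1 cells; compounds (final up to 57.5 uM) added 1 h before LPS (250 ng/mL) and ATP (1.25 mM) stimulation; lower signal means less secretion.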
# DT40 TDP1 CPT = growth inhibition of DT40 Tdp1-/-;hTDP1 cells with camptothecin (screen for TDP1 inhibitors); actives 12% (n = 420,000); Potency, µM (doses to about 46.2 µM), without a hit: at the highest dose activity change, negative = growth inhibition, usual class: inhibitors; chicken DT40 Tdp1-/-;hTDP1 cells + 20 nM CPT, ATP luminescence, 48 h; further: potency means the concentration at half of the fitted maximal effect; nearly all actives have a fitted effect of over 55% in size
#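 Chicken DT40 Tdp1-/- cells complemented with human TDP1, 400 cells/well, exposed to compounds plus 20 nM camptothecin for at least 48 h at 37 C; viability read as ATP content by CellTiter-Glo luminescence.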
# An asterisk follows results filed as active; ? = inconclusive; . = no result shown; [ ] = remark or other dose. Unless noted, the call rests on the fitted dose curve; in most records, active means well fitted curve in the direction sought with a large enough effect; inconclusive means small, poorly fitted or top-dose-only effect, or another doubt; inactive means no such curve, though single readings can be large; an effect the other way counts as inactive or inconclusive. Unless noted, on the % scale 0 is the no-effect control and ±100 the full control effect.
SMILES,TDP1 cell noCPT,VP16 counter,LDHA block,RORgamma inh,IL-1B inflam inh,DT40 TDP1 CPT
CCOc1ccc2nc(N3CCC(C(=O)NCCc4cc(OC)ccc4OC)CC3)sc2c1,.,.,3,.,.,.
COc1ccc([C@H]2C[C@H](n3cc(C4CC4)nn3)[C@@H](O)CN2CC2CCCCC2)cc1,16µM*,.,3,.,-5,?
CNC(=O)NC(=O)C(c1ccccc1)N(C)Cc1ccccc1 (configuration not stated),.,.,3,.,.,.
Cc1ccc(C(=O)Nc2cccc(-c3cnc4ccccc4n3)c2)cc1,-22%,4%,-9,-1%,-11,-7%
COC(=O)c1sccc1-n1cc2c(c1-c1ccccc1)c(=O)n(C)c(=O)n2C,21µM*,.,-4,.,2,?
COc1ccc(CNC(=O)CN2C(=O)C(c3ccccc3)Oc3cccnc32)cc1 (configuration not stated),?,-2%,2,16%,-9,-16%
CCCOc1ccccc1NC(=O)Cc1c[nH]c2ccccc12,.,.,7,.,.,.
CC1(c2nnc(-c3ccccc3)o2)CC(c2ccc([N+](=O)[O-])cc2)=NO1 (configuration not stated),18µM*,.,-3,.,10,?
O=C(Nc1ccccc1N1CCOCC1)c1cccc(S(=O)(=O)Nc2ccccc2F)c1,-2%,.,-5,.,6,3%
Clc1ccc(CNc2ncnc3onc(-c4ccc(Cl)cc4)c23)cc1,18µM*,.,2,.,.,?
CSc1cccc(NC(=S)NC(=O)CCc2ccccc2)c1,-6%,8.9µM*,1,3.2µM*,42,?
CCNc1oc(/C=C/c2cccc(OC)c2)nc1C#N,.,.,10,.,.,.
COc1cc(NC(=O)CCS(=O)(=O)c2nc(-c3ccc4c(c3)OCO4)cc(C(F)(F)F)n2)cc(OC)c1OC,16µM*,.,-2,.,.,?
CC(C)c1ccc(OCc2nc(-c3ccccn3)no2)c(Br)c1,-27%,-27%,-1,-42%,-54*,-15%
COc1cc2c(cc1OC)-c1cc(Nc3ccc(N(C)C)cc3)nc(=O)n1CC2,?,2%,-1,-28%,-58*,-17%
CCOC(=O)Nc1cccc(N2CCn3c(nc4ccccc43)C2)c1,.,.,18,.,.,.
COC(=O)c1cc2c(C)c(C)c3ccccn3c-2c1C(=O)OC,?,1%,6,-3%,-13,26µM*
O=C(Nc1ccc(C(F)(F)F)cc1)c1cnc(N2CCN(c3ccccn3)CC2)c2ccccc12,?,-11%,-4,-7%,39,21µM*
Cc1ccc(NC(=O)c2cc3ccccc3oc2=O)cc1S(=O)(=O)N(C)C,-1%,?,-1,?,30,-1%
Cc1ccc2nc(NC(=O)c3ccco3)sc2c1,8.2µM*,7.1µM*,3,8.9µM*,11,?
Cc1cc(C)n2nc(-c3ccc(F)cc3)nc2n1,-11%,0%,-5,8%,25,-17%
NC(=O)c1cc(S(=O)(=O)NCC2CCN(Cc3ccc(Cl)cc3)CC2)cs1,.,.,2,.,.,.
CCCOc1ccccc1C(=O)Nc1ccc(OC)c2ncccc12,.,.,5,.,.,.
CCn1c2ccccc2c2cc(NC(=O)CNCc3ccccc3OC)ccc21,5.8µM*,-20%,-3,-44%,6,5.2µM*
CCOC(=O)CCCCCC(=O)Nc1ccc2c(c1)CC(=O)N([C@H](C)CO)C[C@@H](C)[C@H](CN(C)Cc1ccc3c(c1)OCO3)O2,?,.,2,.,7,?
SMILES,TDP1 cell noCPT,VP16 counter,LDHA block,RORgamma inh,IL-1B inflam inh,DT40 TDP1 CPT
Cc1cc(C)c2c(CN3CCN(c4ccccc4F)CC3)cc(=O)oc2c1,?,.,-3,.,14,23µM*
CCOC(=O)Cc1cc(C(=O)Nc2ccc(Br)cc2)sc1-c1ccc(C)cc1,21µM*,.,2,.,.,?
CCCCn1c(SCC(=O)Nc2nnc(CC)s2)nc2c1c(=O)n(C)c(=O)n2C,12µM*,0%,-3,12%,1,23µM*
N#Cc1cccc(NC(=O)NCCNc2ncccc2C(F)(F)F)c1,.,.,4,.,.,.
O=C(N[C@@H](Cc1ccccc1)C(=O)OCc1ccccc1)c1nc[nH]c1C(=O)NC(c1ccccc1)c1ccccc1,?,5.6µM*,-7,3.5µM*,0,?
COC(=O)c1ccc(NC(=O)CSC2=NCCN2)cc1,15µM*,-3%,-3,-16%,-53*,?
Clc1ccc(-c2noc3ncnc(NCCCN4CCN(c5ccccc5)CC4)c23)cc1,?,.,1,.,.,?
COC(=O)C1=C(C)NC(C)=C(C(=O)OC)C1c1ccc(-c2cc(Cl)ccc2Cl)o1,-25%,-15%,0,-9%,-68*,2%
O=C(Cn1ccc2cc(S(=O)(=O)N3CCCCC3)ccc21)NC1CCCC1,.,.,2,.,.,.
Cc1ccc(S(=O)(=O)Oc2ccc3c(C(F)(F)F)cc(=O)oc3c2)c(C)c1,.,.,-24,.,.,.
O=C(Nc1nn[nH]n1)c1cccc([N+](=O)[O-])c1,-9%,-3%,-6,5%,15,16%
CCCN(Cc1nc2cc(Cl)ccc2c(=O)[nH]1)C(=O)c1cc(OC)c(OC)c(OC)c1,.,.,-1,.,.,.
Cc1cccc(NC(=O)CNC(=O)Cn2c(=O)n(C)c3ccccc32)c1C,.,.,7,.,.,.
COC(=O)c1ccc(N2CCCCC2)c(NS(=O)(=O)c2ccc(C)cc2)c1,?,0%,-4,7%,-2,16µM*
